# From PubChem BioAssay (NCATS)
# Where “and” joins values, the source holds several entries; their conditions need not be identical. Equal entries are not always repeated. Results filed as inconclusive are left out. Calls of active or inactive are those of the source. Calls follow the shape of the dose curve; as a rule, active = well fitted inhibition curve with a large enough effect in the main read-out, with a control signal flat (not every such curve was filed as active); inconclusive = small, poorly fitted or top-dose-only effect, or effect the other way, or a change in a side signal; inactive = no such curve, though single readings can be large or run the other way.
# Assay: Nrf2 qHTS screen for inhibitors: Validation (AID 493153)
# Conditions: A549 ARE-Fluc reporter, 18-24 h; Potency: luciferase luminescence; viability change: measured here: cytotoxicity max response; luciferase luminescence, at 46.1 µM (top of the series)
# Method in brief: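 In this counterscreened reporter format, each well gives two signals: CellTiter-Fluor fluorescence for cytotoxicity and ARE-luciferase luminescence for Nrf2 function. A549 ARE_Fluc cells in 5% FBS OPTI-MEM were exposed to compound titrations for 18-24 h.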
# Potency is read from the fitted curve at half-maximal effect.
SMILES,Potency,viability change
O=C(O)/C=C/C(O)c1ccc(Cl)cc1 (stereo not given),inactive,2.66%
C[C@@H](CN1CCC(Cc2ccccc2)CC1)[C@@H](O)c1ccc(O)cc1,inactive,8.45%
NC(=O)C(=O)O,inactive,4.28%
CNCC[C@H](Oc1ccc(C(F)(F)F)cc1)c1ccccc1,inactive,1.58%
CC(=O)SCC[N+](C)(C)C,inactive,-2.78%
CN1C2CCC1CC(OC(=O)C(O)c1ccccc1)C2 (stereo not given),inactive,-17.3%
Cc1ccc(C(=O)O[C@H](C(=O)O)[C@@H](OC(=O)c2ccc(C)cc2)C(=O)O)cc1 (tested in a mixture with another compound),inactive,-3.95%
O=Nc1ccc2oc(=O)ccc2c1,inactive,1.8%
N=C(N)SCCc1ccc(CCSC(=N)N)cc1,inactive,-6.92%
C=CC(N)CCC(=O)O (stereo not given),inactive,4.81%
CCCCCCCCCCCCCCCCCCNC(=O)OCC(COP(=O)([O-])OCC[n+]1ccsc1)OC (stereo not given),inactive,1.65%
COc1cccc(OC)c1OCCNCC1COc2ccccc2O1 (stereo not given),inactive,4.98%
CC(C)NC[C@H](O)COc1cccc2[nH]ccc12,inactive,-1.79%
CCC1C(=O)OCC1Cc1cncn1C (stereo not given),inactive,6.63% and 6.13%
NC(CCCP(=O)(O)O)C(=O)O (stereo not given),inactive,3.42%
O=C(O)c1cc(=O)c2ccccc2[nH]1,inactive,-7.12%
O=C(O)CC[C@@H](C(=O)O)N1C(=O)c2ccccc2C1=O,inactive,9.01%
CC(C)(C=O)Cc1cc(C(C)(C)C)c(O)c(C(C)(C)C)c1,inactive,5.81%
CC1OC1P(=O)(O)O (stereo not given),inactive,11.8%
CCCCC/C=C\CC(O)/C=C/c1cccc(CC(O)CCCCO)n1 (stereo not given),inactive,-0.641%
O=c1[nH]c2cc([N+](=O)[O-])c([N+](=O)[O-])cc2[nH]c1=O,inactive,0.435%
CN(C)c1nc2c(Br)c(Br)c(Br)c(Br)c2[nH]1,16.4 µM (active),-13.2%
NCCNC(=O)c1ncsc1-c1cccc(F)c1,inactive,1.7%
CCCCCCCCCCCCCCCC(=O)OC(CC(=O)O)C[N+](C)(C)C (stereo not given),inactive,-1.76%
C[N+](C)(CCCCCC[N+](C)(C)CCCN1C(=O)c2cccc3cccc(c23)C1=O)CCCN1C(=O)c2cccc3cccc(c23)C1=O,inactive,-2.29%
NCCSSCCN,inactive,-6.08%
CN(C)C(N)=NCCC[C@H](N)C(=O)O,inactive,-5.79%
Fc1ccc(C(OCCCc2cnc[nH]2)c2ccc(F)cc2)cc1,inactive,0.0521%
O=C(O)c1cc(=O)c2c(Cl)cc(Cl)cc2[nH]1,inactive,-1.84%
CN(C)CCC(c1ccc(Cl)cc1)c1ccccn1 (stereo not given),inactive,7.36%
